Bioassay records (PubChem BioAssay)
Most compounds without a hit are left out; they make up all but 3.1% or so of the library.
PAFAH2 FP inh: PAFAH2 enzyme inhibitors, primary screen, biochemical, fluorescence polarization, human; inhibition, % at 3.39 µM; AID 492956, 2010; actives 0.99% (n = 340,000); recombinant PAFAH2, FP-rhodamine activity probe; Platelet-activating factor acetylhydrolase 2, cytoplasmic (Homo sapiens), Q99487;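 active means inhibition above the mean over all tested compounds plus 3 SD, cut at about 30% in these data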;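 further: inhibitors block probe labeling of enzyme so polarization drops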
E coli Lon inh: inhibitors of E. coli Lon protease, primary screen, biochemical, fluorescence polarization; P0A9M0; purified E. coli Lon protease; inhibition, % at 7.94 µM; actives 0.42% (n = 360,000); AID 602123, 2011; in the data active means inhibition above about 13%, passing the limit was not always enough
PAFAH1B3 inh: PAFAH1B3 enzyme inhibitors, primary screen, biochemical, fluorescence polarization, human; actives 0.28% (n = 340,000); AID 492972, 2010; inhibition, % at 3.39 µM; recombinant PAFAH1B3, FP-rhodamine probe; Platelet-activating factor acetylhydrolase IB subunit alpha1 (Homo sapiens), Q15102;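 active means inhibition above the screen-wide average of all tested compounds plus 3 SD, cut at about 25% in these data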
pPAFAH FP inh: pPAFAH enzyme inhibitors, primary screen, biochemical, fluorescence polarization, human | AID 463082, 2010 | inhibition, % at 3.39 µM | actives 1.5% (n = 330,000) | Platelet-activating factor acetylhydrolase (Homo sapiens), Q13093 | recombinant pPAFAH, FP-rhodamine probe fluorescence polarization;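 active means inhibition above the mean inhibition across the screen plus 3 SD, cut at about 25% in these data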;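 further: inhibitors block binding of the rhodamine activity-based probe so polarization drops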
PAFAH1B2 inh: PAFAH1B2 enzyme inhibitors, primary screen, biochemical, fluorescence polarization, human | Platelet-activating factor acetylhydrolase IB subunit alpha2 (Homo sapiens), P68402 | recombinant PAFAH1B2, FP-rhodamine activity probe | inhibition, % at 3.39 µM | actives 1.2% (n = 340,000);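 active means inhibition above the mean of all tested compounds plus 3 SD, cut at about 24% in these data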
Rin1-Abl PPI inh: inhibitors of Rin1-Abl protein binding, primary screen, biochemical, TR-FRET; inhibition, % at 7.35 µM; Tyrosine-protein kinase ABL1 (Homo sapiens) + Ras and Rab interactor 1 (Homo sapiens), …; AID 588664, 2011; actives 0.4% (n = 360,000); in the data active means inhibition above about 5%, passing the limit was not always enough
PAFAH2 confirm: PAFAH2 enzyme inhibitors, confirmation, biochemical, fluorescence polarization, human. shares compounds with PAFAH2 FP inh. recombinant PAFAH2, FP-rhodamine activity probe. inhibition, % at 3.39 µM. actives 65% (n = 2,300);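 active means mean inhibition over three repeats above a set limit taken from the earlier primary screen, cut at about 30% in these data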;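 further: inhibitor blocks binding of rhodamine activity probe so polarization falls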
Large screens that a line does not name were inactive (follow-up assays come after a bar, where shown).

COc1cccc(NC(=O)COC(=O)c2ccco2)c1	PAFAH2 FP inh 68 | PAFAH2 confirm 63
O=C(COC(=O)C1CC2C=CC1C2)Nc1ccccc1[N+](=O)[O-] (configuration not stated)	PAFAH2 FP inh 77 | PAFAH2 confirm 58
Cc1ccc(-c2ccc(/C=C3\C(=O)ON=C3c3ccccc3)o2)c([N+](=O)[O-])c1	PAFAH2 FP inh 32 | PAFAH2 confirm inactive
CCNC(=S)N1CCC(C(=O)c2ccc(F)cc2)CC1	none (no result: PAFAH2 FP inh, PAFAH1B3 inh, pPAFAH FP inh, PAFAH1B2 inh)
O=c1oc(-c2ccc([N+](=O)[O-])cc2)nc2ccccc12	PAFAH2 FP inh 74.2 | PAFAH2 confirm 82.0
COc1ccc(CCC(=O)Nc2ccc(S(=O)(=O)N3CCOCC3)cc2)cc1OC	none (no result: PAFAH2 FP inh, PAFAH1B3 inh, pPAFAH FP inh, PAFAH1B2 inh)
CCOC(=O)c1cc(-c2ccc(OC)cc2)n(CCC(=O)NC2CCN(Cc3ccccc3)CC2)c1C	none
CCOc1ccc(S(=O)(=O)/N=C(/Nc2ccc(S(N)(=O)=O)cc2)c2ccccc2)cc1	PAFAH2 FP inh 44.5 | PAFAH2 confirm inactive
COc1cccc(NC(=O)COC(=O)c2sccc2C)c1	PAFAH2 FP inh 82 | PAFAH2 confirm 82
O=C(/C=C/c1cccs1)N1CCN(c2ccccc2)CC1	none
CC(C)(C)c1ccc(NC(=O)CN2C(=O)NC(C)(C3CC3)C2=O)cc1 (configuration not stated)	none
Cc1ccc(S(=O)(=O)N2CCCNCC2)cc1	none
CC(C)NC(=O)COC(=O)c1cccc(NS(=O)(=O)/C=C/c2ccccc2)c1	PAFAH2 FP inh 37 | PAFAH2 confirm inactive
CCC(C)(C)C1CCC2(CC1)NC(=O)N(CC(=O)N1CCN(S(=O)(=O)c3cc(C)ccc3C)CC1)C2=O (configuration not stated)	none
CCOC(=O)C1CCN(Cc2ccc(OC)c(OCc3ccccc3)c2)CC1	none
CCCOc1ccc(C(=O)N2CCN(Cc3ccc4c(c3)OCO4)CC2)cc1	none
O=C(NC1CCCCC1)C(c1cccnc1)N(C(=O)CCl)c1cccc(Cl)c1 (configuration not stated)	none
O=c1oc(-c2ccccc2)nc2ccsc12	PAFAH2 FP inh 43.7 | PAFAH2 confirm 29.7
O=C(/C=C/c1cccc(Cl)c1)OCc1cn2cc(Cl)ccc2n1	none
CCCCNC(=O)COc1ccccc1[N+](=O)[O-]	none
C[C@@H](NCCCn1ccc(NC(=O)OCc2ccccc2)nc1=O)c1cccc2ccccc12	none (no result: pPAFAH FP inh)
O=C(O)[C@H](Cc1c[nH]c2ccccc12)Nc1ncccc1[N+](=O)[O-]	none
CC(=O)c1ccc(NS(=O)(=O)c2ccc3c(c2)N(C(C)=O)CCO3)cc1	none
COc1ccc(C(=O)OCC(=O)NC2CCCC2)cc1OC	PAFAH2 FP inh 76 | PAFAH2 confirm 80
C/C(=N/OC(=O)C1CC1)c1cc(-c2ccc(Cl)cc2)no1	PAFAH2 FP inh 73 | PAFAH2 confirm 61
CC(=O)N1c2ccc(S(=O)(=O)N3CCC(C(=O)Nc4cccc(C)c4)CC3)cc2CC1C (configuration not stated)	none
Cc1ccc(CNC(=O)c2ccc3c(=O)n(CC4CCCO4)c(=S)[nH]c3c2)cc1 (configuration not stated)	none
O=C(OCC(=O)N1CCc2ccccc2C1)c1ccc(O)cc1	PAFAH2 FP inh 47 | PAFAH2 confirm 30
CCOC(=O)C1=C(N)n2c(s/c(=C/c3ccco3)c2=O)=C(C(=O)OC)C1c1ccco1 (configuration not stated)	none
